Source: PubChem BioAssay (National Center for Advancing Translational Sciences (NCATS))
Compounds with a hit are over-represented: about 2.4% of the library has one in this group of screens.
D2 antag: D2 dopamine receptor (human) antagonism. P14416. HEK293 TREx D2 cells, calcium flux, dopamine EC80. inhibition, % at 10 µM. 2% of 340,000 active; in the data active = inhibition above about 30%; inactive = below that, where a call was filed
Target sequence (P14416 whole entry, looked up): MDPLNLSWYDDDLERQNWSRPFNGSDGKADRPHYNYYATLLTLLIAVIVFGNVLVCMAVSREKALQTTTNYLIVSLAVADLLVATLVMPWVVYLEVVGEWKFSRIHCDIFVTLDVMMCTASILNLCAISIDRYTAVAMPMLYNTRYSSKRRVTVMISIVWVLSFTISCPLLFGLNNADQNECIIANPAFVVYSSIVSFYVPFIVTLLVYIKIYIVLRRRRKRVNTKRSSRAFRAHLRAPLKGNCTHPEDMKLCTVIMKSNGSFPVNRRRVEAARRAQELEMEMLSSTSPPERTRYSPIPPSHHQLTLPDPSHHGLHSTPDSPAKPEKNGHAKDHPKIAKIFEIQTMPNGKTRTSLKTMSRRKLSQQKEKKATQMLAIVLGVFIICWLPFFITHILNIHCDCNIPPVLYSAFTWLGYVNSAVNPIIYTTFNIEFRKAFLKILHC
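Measurement of antagonist activity uses fluorescent calcium dye in inducible HEK293 T-REx D2 cells: 10 s baseline, compound addition with 180 s read, EC80 dopamine addition with a further 180 s read.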
D2 PAM-1: positively modulates the human D2 dopamine receptor allosterically; 0.34% of 340,000 active; AID 485347; potentiation, % at 10 µM; HEK293 T-REx D2, calcium flux, EC20 dopamine potentiation; P14416;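 active = potentiation over 3 SD above the plate norm, cut at about 30% in these data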
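Calcium flux readout, no-wash dye, 1 read/s. Inducible HEK293 Trex D2 line, overnight 30 C. Compound alone 180 s (agonist flags), then EC20 dopamine, another 180 s to score potentiation.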
D2 ag-1: agonists of human D2 dopamine receptor (beta-arrestin) | P14416 | DiscoveRx PathHunter D2 beta-arrestin, luminescence, 90 min; 100% = 57 uM dopamine signal | activation, % (test concentration not listed) | 0.084% of 360,000 active; in the data active = activation above about 40%
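DiscoveRx PathHunter D2 beta-arrestin cells (2,100/well) attached overnight, then compound-stimulated 90 min at 37 C in HBSS/10 mM HEPES/0.1% Tween-20 buffer; beta-galactosidase complementation read by luminescence after 1 h at ambient temperature. Dopamine 57 uM final (EC100) as control.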
D2 ag-2: activates the human D2 dopamine receptor. P14416. activation, % at 2 µM. AID 485358. HEK293 T-REx D2 cells, calcium flux agonist mode. 0.53% of 340,000 active;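 active = activation over 3 SD above normal in the single-dose calcium agonist read, cut at about 30% in these data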
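HEK293 Trex D2 cells, tetracycline-induced, o/n 30 C 5% CO2; no-wash Ca dye, RT 30–90 min; 10-cycle baseline, 23 nl cpd added, kinetic Ca read 180 s; agonist hits = positive Ca response.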
D2 PAM-2: human D2 receptor positive allosteric modulation; 0.23% of 360,000 active; P14416; AID 624464; potentiation, % (no concentration beside the values); DiscoveRx D2 beta-arrestin cells, luminescence, 90 min; 100% = 57 uM dopamine signal; in the data active = potentiation above about 50%
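PathHunter beta-arrestin assay in DiscoveRx D2 cells. Compounds were added with an EC20 of dopamine (50 nM final) for 90 min at 37 deg C. Luminescence was read 1 h after detection reagent, with 57 uM dopamine as the EC100 control.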
Numbers stand for hits; n = inactive; x = not tested or not shown.

SMILES	D2 antag	D2 PAM-1	D2 ag-1	D2 ag-2	D2 PAM-2
S=C(NCCN1CCOCC1)Nc1ccc(Cl)cc1	n	n	n	n	n
CC(C)(C)C(=O)O/N=C(\N)COc1cccc(Cl)c1	n	n	n	n	n
CC(C)NC(=O)CN1C(=O)C(C)(C)Oc2ccc(C(=O)NC3CCCCC3)cc21	32	n	n	n	n
COc1cc(/C=C(\C#N)C(=O)Nc2ccccc2C(=O)O)cc(Cl)c1OC	n	40	n	n	n
O=C(Nc1ccc2c(c1)OCO2)NC1CCN(Cc2ccccc2)CC1	46.4	n	n	n	n
OC(COc1ccccc1F)CN1CCC(Cc2ccccc2)CC1 (stereo unspecified)	65	n	n	n	n
O=C(CCCCCN1C(=O)c2ccccc2C1=O)Nc1ccccc1F	n	n	n	n	n
COC(=O)c1ccc(CSc2nc3ccncc3n2Cc2ccc(F)cc2)cc1	x	n	x	x	x
O=C(c1ccc([N+](=O)[O-])o1)N1CCN(c2nc3c(Cl)cccc3s2)CC1	n	n	n	n	69.4
CC(=O)c1ccc(NC(=O)N[C@@H](CC(C)C)C(=O)O)cc1	n	n	n	n	n
CC1(C)CCN2CCC(C)(C)c3c(O)ccc1c32	n	n	n	34	n
COc1ccc(S(=O)(=O)NCC(=O)N(CC(=O)NCc2ccco2)C2CCCC2)cc1	46.7	n	n	n	n
COCCCN1C(=O)C(O)=C(C(C)=O)C1c1cccc(F)c1 (stereo unspecified)	36.8	n	n	n	n
COCCCn1c(=O)c2sccc2n(Cc2cccc(C)c2)c1=O	41	n	n	n	n
COc1ccc(CCNC(=O)COC(=O)C2CC2)cc1	31	n	n	n	n
CC(C)(C)c1ccc(OCC(=O)N/N=C/c2cc(Br)ccc2OC(=O)c2ccco2)cc1	34.0	n	n	n	n
CN(C)c1ccc(CNC(=O)CN2C(=O)CSc3ccc(S(=O)(=O)N4CCCC4)cc32)cc1	x	n	x	n	x
COc1ccc(C(CNC(=O)C(C)Oc2ccc(Br)cc2)N2CCCC2)cc1 (stereo unspecified)	41	n	n	n	n
COCC(=O)N1CCN(c2cccc(Cl)c2)CC1	n	n	n	n	n
Cn1c(=O)c2ccccc2n(CC(=O)NCCC2=CCCCC2)c1=O	41	n	n	n	n
O=C(CN1C(=O)c2cccnc2Oc2ccc(Cl)cc21)NC1CCCCCC1	41	n	n	n	n
CCCC(=O)Nc1nnc(SCc2cc(=O)n3cccc(C)c3n2)s1	x	n	x	n	x
CC(=O)C1=C(O)C(=O)N(c2ccc(Br)cn2)C1c1ccccc1[N+](=O)[O-] (stereo unspecified)	31	n	n	n	n
O=C(CCCc1nc(-c2ccccc2)no1)Nc1cccnc1	x	x	n	x	n
COc1ccccc1N1CCN(C(=O)C2CCN(C(=O)c3ccccc3Cl)CC2)CC1	n	n	n	n	n
SMILES	D2 antag	D2 PAM-1	D2 ag-1	D2 ag-2	D2 PAM-2
Cc1cc(NC(=O)CSc2nc(-c3ccco3)cc(C(F)(F)F)n2)n(-c2ccccc2)n1	n	n	n	n	n
N#CC(C#N)=c1ccc2c(c1)N1C3=C(CCCC3)CC3CCCCC31N=2 (stereo unspecified)	n	n	n	n	71
CC(C)(C)n1nc2c(c1NC(=O)c1cc3ccccc3o1)CS(=O)(=O)C2	n	n	n	n	n
CC1CCCCC12NC(=O)N(CC(=O)Nc1ccc(OC(F)F)cc1)C2=O (stereo unspecified)	x	x	n	x	n
O=C(OCCCOC(=O)c1ccc([N+](=O)[O-])o1)c1ccc([N+](=O)[O-])o1	n	n	n	n	52.8
O=C(Cc1ccc(NC(=O)N2CCSc3ncccc32)cc1)NCCc1ccccc1	x	n	x	n	x
CCN(CC)CCNC(=O)C(=O)NCC1OCCN1S(=O)(=O)c1ccc([N+](=O)[O-])cc1 (stereo unspecified)	n	n	n	n	50
C/C(=N\NC(=O)c1c(C)nc2ccccn12)c1ccccc1F	31	n	n	n	n
Cc1nc2c(C(=O)NCCC(C)C)c[nH]n2c(=O)c1Cc1ccccc1F	37.1	n	n	n	n
CCOc1ccc(CN2C(=O)c3ccccc3C2C(=O)NCCc2ccc(OC)c(OC)c2)cc1 (stereo unspecified)	x	n	x	n	x
COc1cc(Nc2cc(C)nc3ncnn23)cc(OC)c1	n	n	n	n	n
NC(=O)Nc1ccc(C(=O)OCC(=O)N2CCCC2=O)cc1	n	n	n	n	n
Nc1ccc2oc(-c3ccccn3)nc2c1	n	50.0	n	n	n
Cc1ccc(C(=O)N2CCC(N3CCN(Cc4ccc(F)cc4)C(=O)C3=O)CC2)cc1	x	n	x	n	x
Oc1c(CN2CCN(c3ccccc3)CC2)cc(Br)c2cccnc12	59	n	n	n	n
COc1ccc(/C=N/NC(=O)C[n+]2ccccc2)c(OC)c1OC	35	n	n	n	n
Cc1nc(Cl)sc1C(=O)Nc1ccc(Cl)cc1	40.2	n	n	n	n
Cc1oc2ncnc(N3CCCCC3)c2c1C(=O)Nc1cccc(Cl)c1C	x	n	x	n	x
O=C(Nc1ccc(Nc2ccccc2)cc1)c1cccc(F)c1	n	32	n	n	n
Cn1cccc1-c1cc(C(=O)N/N=C/c2ccc(F)cc2)[nH]n1	60.6	x	n	n	n
COc1ccc(/C(N)=N/OC(=O)c2cccs2)cc1	n	n	n	n	n
CCC(=O)Nc1cc(-c2cccc(C)c2)nn1-c1ccccc1	x	n	x	n	x
Cc1cc2nc(/C(C#N)=C/c3ccncc3)[nH]c2cc1C	36.2	n	n	n	n
CC(=O)c1ccc(NC(=O)CN(C)S(=O)(=O)c2cc3c(cc2C)NC(=O)CO3)cc1	x	n	x	n	x
COc1cc(CN2CCCCCC2)cc(OC)c1O	n	n	n	n	n
SMILES	D2 antag	D2 PAM-1	D2 ag-1	D2 ag-2	D2 PAM-2
O=C(Cc1cccc2ccccc12)Nc1ccccc1Br	n	n	n	n	n
CC1=C(C)C(=O)N(C(C)CCc2ccccc2)C1=O (stereo unspecified)	n	n	n	n	n
CCOc1cc(CNc2ccc(N3CCN(C(C)=O)CC3)cc2)cc(Br)c1OC	n	n	n	n	74
CCc1nn(C(C)C(=O)NCCN2CCN(c3cccc(C)c3C)CC2)c(=O)c2cc3occc3n12 (stereo unspecified)	52	n	n	n	n
O=C(NC1CCCCC1)N1CCc2ccccc2C1	n	n	n	n	n
COc1ccccc1Cn1c(CNS(=O)(=O)c2cccc([N+](=O)[O-])c2)nc2cccnc21	x	n	x	n	x
Cc1csc(Sc2ccc([N+](=O)[O-])cc2C(=O)OCC(=O)NC2CCCC(C)C2C)n1 (stereo unspecified)	n	n	n	n	n
CCCNC(=O)CSc1nc2nc(C)c(Cc3ccccc3Cl)c(C)n2n1	x	n	x	n	x
